# TDP1 cell CPT – DT40-hTDP1 cell growth loss with CPT; AID 686979; actives 12% (n = 420,000); chicken DT40 Tdp1-/-;hTDP1 cells + 20 nM CPT, ATP luminescence, 48 h; Potency, µM (highest dose often 46.2 µM), for inactives: top-dose activity change, negative = growth inhibition, most hits filed as inhibitors; also: nearly all actives have a fitted effect of over 55% in size
#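 Cell growth measured by CellTiter-Glo luminescence after a minimum 48 h, 37 C compound exposure with 20 nM CPT in Tdp1-knockout DT40 cells stably expressing hTDP1, seeded 400/well; qHTS titration format.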
# HT1080 IDH1KD tx – HT-1080 IDH1 knockdown cell toxicity (counter line); HT-1080 IDH1 knockdown viability, ATP luminescence, 48 h; Potency, µM (highest dose often 46.1 µM), inactives show at the top dose activity, negative = toxicity, usual class: cytotoxic; actives 2% (n = 360,000); AID 686971;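 also: 0% = DMSO wells and -100% = cell-free medium wells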
#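 After a 2 h attachment period, IDH1KD HT-1080 cells took pin-transferred compound for 48 h at 37 °C; ATP-based luminescence after 10 min room-temperature reagent incubation reported viability.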
# KB-V1 cytotox – KB-V1 MDR subline cytotoxicity; KB-V1 MDR cells viability, CellTiter-Glo, 72 h; Potency, µM (series often up to 46.1 µM), hits mostly cytotoxic; actives 3.4% (n = 400,000); AID 1347076; also: nearly all actives have a fitted effect of over 60% in size
#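 qHTS viability screen in drug-selected KB-V1 MDR cells: 72 h compound treatment at 37 degrees C, ATP luminescence end point.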
# KB-3-1 tox – kills parental KB-3-1 adenocarcinoma cells. KB-3-1 viability, CellTiter-Glo ATP luminescence, 72 h. Potency, µM (highest dose often 46.1 µM), hits mostly cytotoxic. actives 1.4% (n = 400,000). AID 1347075; also: nearly all actives have a fitted effect of over 60% in size
#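 Cells are dispensed, compounds pinned in, plates held at 37 °C for 72 h, then CellTiter-Glo is added and luminescence read after 10 minutes. Cell line: parental KB-3-1 in phenol-red-free DMEM, 10% FBS.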
# HT1080NT lethal – kills 2HG-producing HT-1080-NT fibrosarcoma cells. HT-1080-NT fibrosarcoma viability, CellTiter-Glo ATP luminescence, 48 h. Potency, µM (top dose mostly 46.1 µM), without a hit: at the highest dose activity, negative = less viability, usual class: cytotoxic. actives 1.6% (n = 360,000);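 also: NT is the 2HG producing partner of a matched IDH1 knockdown line; 0% = DMSO-treated cells and -100% = media-only wells without cells; nearly all actives have a fitted effect of over 55% in size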
#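 Compounds were tested in concentration-response format on HT-1080-NT cells for 48 hours at 37 degrees C. Cell viability came from CellTiter-Glo luminescence; curves were classified by r2, response magnitude and activity.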
# DT40 TDP1 no CPT – qHTS for Inhibitors of human tyrosyl-DNA phosphodiesterase 1 (TDP1): qHTS in cells in absence of CPT; Potency, µM (highest dose often 46.2 µM), inactives show at the highest dose activity change, negative = growth inhibition, actives largely listed as inhibitors; AID 686978, 2013; actives 15% (n = 420,000); DT40 Tdp1-/- hTDP1 cells, no CPT, ATP luminescence, 48 h; also: nearly all actives have a fitted effect of over 55% in size
#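 Stably hTDP1-transfected Tdp1-null chicken DT40 cells were treated with library compounds minus camptothecin and grown for at least 48 hr at 37 °C, after which cellular ATP was quantified by luminescence.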
# The depositor's hits bear a star; i = inactive; ? = inconclusive; · = no result shown; [ ] = another dose, or the depositor's remark. Compounds with a hit are over-represented: about 19% of the library has one in this group of screens. Calls follow the shape of the dose curve; as a rule, active = well fitted curve in the direction sought with a large enough effect; inconclusive = small, poorly fitted or top-dose-only effect, or another doubt; inactive = no such curve, though single readings can be large; an effect the other way counts as inactive or inconclusive. Unless noted, % is scaled to controls: 0 for no effect and ±100 for the full control effect; potency is read from the fitted curve at half-maximal effect.
SMILES,TDP1 cell CPT,HT1080 IDH1KD tx,KB-V1 cytotox,KB-3-1 tox,HT1080NT lethal,DT40 TDP1 no CPT
O=P(Cc1ccncc1)(c1ccccc1)c1ccccc1,-1%,17%,i,i,12%,-2%
Cc1cc(C)n(C(=O)c2c([N+](=O)[O-])c(C)nn2C)n1,-13%,-12%,i,i,1%,-1%
Cc1noc(C)c1C(=O)Nc1sc2c(c1C(N)=O)CCCCC2,-30%,-4%,21µM*,i,-19%,-19%
CC(C)(C)c1ccc(S(=O)(=O)Nc2cccc(C3OCCCO3)c2)cc1,15µM*,-8%,15µM*,i,-2%,15µM*
COc1ccc(CN2CCN(Cc3c[nH]c4ccccc34)CC2CCO)c(F)c1 (stereo not drawn),4.6µM*,-21%,i,i,-24%,8.2µM*
Cc1ccccc1CC(=O)OCC(=O)Nc1ccc(C)c(S(=O)(=O)N2CCCCC2)c1,-21%,5%,?,i,0%[9.24 µM],-16%
Cc1nc(NCc2ccccc2)[nH]c(=O)c1CCC(C)C,?,-21%,?,i,7%,?
S=C1NC[C@H](CC2CCCCC2)N1CC1CCCCC1,21µM*,?,i,i,?,23µM*
O=C(COc1ccccc1-c1nc(-c2ccccc2)no1)Nc1cccc([N+](=O)[O-])c1,2.6µM*,·,·,·,·,?
CCOC(=O)/C=C1\CN(CCC(C)C)S(=O)(=O)c2ccccc21,-5%,8%,i,i,9%,?
CNC(=O)c1ccc(Nc2nnc(-c3ccc(C)c(S(=O)(=O)N4CCOCC4)c3)c3ccccc23)cc1,21µM*,·,i,i,·,7.3µM*
CSc1ccccc1NC(=O)CN(C)C(=O)Cc1c(F)cccc1Cl,1%,12%,i,i,1%,-27%
CCCc1nn(C)c(C(=O)Nc2ccccc2)c1Cl,-21%,8%,18µM*,i,16%,-25%
CC1CCCCN1CCNC(=O)c1ccc2c(c1)N(Cc1ccccc1F)C(=O)c1ccccc1S2=O (stereo not drawn),-18%,?,i,i,-27%,2%
CC1CCN(C(=O)CSc2c(C(C)C)cnc3c2c(=O)n(C)c(=O)n3C)CC1,26µM*,·,·,·,·,16µM*
O=C(O)C1CC=CCC1C(=O)Nc1ccc(Oc2ccc(Cl)cc2)cc1 (stereo not drawn),?,-2%,i,i,0%,?
Cc1ccc(C(=O)NC2c3ccccc3-c3ccccc32)cc1,2.9µM*,2.6µM*,5.2µM*,6.5µM*,?,3.7µM*
CN(C)c1cccc(-c2nnc(N3CCC(C(N)=O)CC3)s2)c1,·,·,i,i,·,·
CC1CCCC(C)N1NC(=S)Nc1ccc(OC(F)F)cc1 (stereo not drawn),21µM*,0%,i,i,1%,?
CC/C(=N\NC(=S)Nc1ccc(OC)cc1)c1ccc(OC(F)F)cc1,2.9µM*,?,?,i,?,5.8µM*
Cc1cnc(C(=O)N2CCCC(C(=O)c3ccc(Cl)cc3C)C2)cn1 (stereo not drawn),?,5%,?,i,-7%,?
CC(=O)c1c(C)[nH]c(C(=O)OCc2ccccc2)c1C,?,-2%,?,?,?,21µM*
COc1ccc(Cc2nc3ccc(C(=O)NCCc4cccc(C)n4)cc3o2)cc1,?,-5%,i,i,-2%,?
O=C(C[n+]1csc2ccccc21)c1ccc(I)cc1,?,·,i,i,·,11µM*
CC(=O)c1ccc(N2CCN(S(=O)(=O)c3ccc4c(c3)CC(C)N4C(C)=O)CC2)cc1 (stereo not drawn),23µM*,?,8.2µM*,?,?,7.3µM*
SMILES,TDP1 cell CPT,HT1080 IDH1KD tx,KB-V1 cytotox,KB-3-1 tox,HT1080NT lethal,DT40 TDP1 no CPT
O=C(O)c1ccc(NS(=O)(=O)c2ccc3c(c2)C(=O)c2ccccc2C3=O)cc1,-1%,-3%,i,i,-2%,-2%
CC(=O)Nc1ccc(C(=O)CSc2nnc3cc(C)c4ccccc4n23)cc1,?,·,?,i,·,?
CC(=O)NC1CCCc2c1cnn2-c1ccc(C(C)(C)C)cc1 (stereo not drawn),?,-3%,i,i,-1%,?
Cc1ccc2c(c1)=N/C(=N\c1[nH]c(O)c3ccccc13)N=2,4.1µM*,?,?,?,23µM*,3.7µM*
COc1cc(SC)ccc1C(=O)N1CCN(c2ccccc2OC)CC1,21µM*,8.2µM*,16µM*,6.5µM*,9.2µM*,4.6µM*
Cc1ccc(-n2nnnc2C2CCN(S(=O)(=O)c3ccc(OC(F)(F)F)cc3)CC2)cc1,-4%,·,·,·,·,-13%
CN(Cc1ccccc1)C(=S)Nc1ccc(OC(F)F)cc1,-27%,10%,15µM*,i,13%,?
CC(=O)N1CCN(C(=O)COC(=O)c2oc3ccccc3c2C)CC1,-3%,2%,i,i,12%,0%
COCCN(C(=O)CSc1nnc(-c2ccccc2OC)o1)c1c(N)n(CC(C)C)c(=O)[nH]c1=O,-5%,5%,i,i,9%,4%
Cc1ccc(/C=C/c2onc(C)c2S(=O)(=O)N2CCC(C(=O)NCc3ccco3)CC2)cc1,-29%,·,i,i,·,-27%
Cc1ccc2c(c1)CCCO[C@]21O[C@H](CCO)C[C@H](O)[C@H]1O,0%,3%,i,i,13%,22%
O=C(NNC(=O)c1cccc(Br)c1)Nc1ccc(Cl)cc1,23µM*,0%,i,i,-15%,?
Cc1ccc(F)cc1NC(=O)Cn1c(=O)nc(-c2ccccc2F)c2cc(Cl)ccc21,-29%,·,·,·,·,?

# Screening data as filed in PubChem BioAssay.
